From PubChem BioAssay AID463187 (University of Pittsburgh Molecular Library Screening Center, 2010)
Among all 220,000 compounds or so, about 1,500 (0.68%) were called active.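 The calls were made as follows: active = Hck-Nef kinase inhibition above about 50% (limit read from the data); inactive = inhibition below that limit.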 The list comes from a sample in which actives are over-represented; it also holds similar structures and randomly drawn compounds.

Molecular target: Tyrosine-protein kinase HCK (Homo sapiens) (UniProt P08631)
Assay: inhibitors of Nef-activated human Hck kinase, primary screen, biochemical, Z-Lyte FRET, 384-well, Hck-YEEI (AID 463187);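 also: 0% = DMSO with Hck plus Nef and 100% = Hck alone without Nef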
Settings: Recombinant Hck-YEEI plus Nef, Z-Lyte FRET kinase assay; at 20 µM; stronger effect = higher value

Tyrosine-protein kinase HCK (Homo sapiens), sequence (P08631 whole entry, looked up): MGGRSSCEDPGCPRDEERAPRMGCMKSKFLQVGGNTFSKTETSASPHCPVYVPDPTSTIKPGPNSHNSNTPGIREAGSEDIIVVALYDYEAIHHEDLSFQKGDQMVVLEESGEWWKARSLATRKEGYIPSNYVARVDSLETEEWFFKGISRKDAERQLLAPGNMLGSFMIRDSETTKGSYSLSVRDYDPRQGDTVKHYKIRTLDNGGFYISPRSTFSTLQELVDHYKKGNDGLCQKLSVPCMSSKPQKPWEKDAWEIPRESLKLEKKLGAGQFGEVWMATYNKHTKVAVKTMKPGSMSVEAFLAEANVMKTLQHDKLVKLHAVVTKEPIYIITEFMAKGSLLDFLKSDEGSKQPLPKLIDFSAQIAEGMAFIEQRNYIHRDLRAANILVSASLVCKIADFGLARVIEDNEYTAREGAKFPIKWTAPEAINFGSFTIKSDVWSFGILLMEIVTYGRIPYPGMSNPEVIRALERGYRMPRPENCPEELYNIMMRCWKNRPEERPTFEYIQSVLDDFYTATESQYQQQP

SMILES | inhibition
COC(=O)CCCC1=CC2=CC(=O)C(C)(OC(=O)c3cccs3)C(=O)C2=CN1CC(C)C (stereo unspecified) | 23.4% (inactive)
Clc1ccc(-n2nnnc2CN2CCCCC2)cc1Cl | 2.13% (inactive)
CCn1c(=N)c(S(=O)(=O)c2ccc(F)cc2)cc2c(=O)n3ccccc3nc21 | 11.1% (inactive)
CCOc1ccccc1NC(=O)c1cc(S(=O)(=O)N2CCC3(CC2)OCCO3)ccc1F | 2.23% (inactive)
CCCCn1c(N)c(N(CC)C(=O)/C=C/c2ccco2)c(=O)[nH]c1=O | -7.95% (inactive)
CC1=CC(C)(C)NC(=S)N1c1ccccc1 | -1.08% (inactive)
O=S(=O)(Cc1ccccc1)c1nc2ccccc2n1Cc1ccccn1 | 5.67% (inactive)
CN(C)C(=O)c1nc2ccc(Cl)cn2c1CN1CCN(c2ncccn2)CC1 | 16.5% (inactive)
COc1ccc(N=Cc2c(O)[nH]c3ccccc23)cc1OC | 53% (active)
CCCN(CCC)c1ccc(C(O)c2nnc(-c3ccccc3)o2)cc1 (stereo unspecified) | -0.222% (inactive)
CC(C)n1cnc2c(Nc3cccc(Cl)c3)nc(N(CCO)CCCO)nc21 | 112% (active)
CCOc1cc(C2C(C(=O)OC)=CN(C3CCCC3)C=C2C(=O)OC)cc(Br)c1O | 1.91% (inactive)
Cc1ccc(N2C(=O)CC(Nc3cccc4ccccc34)C2=O)cc1 (stereo unspecified) | 20.6% (inactive)
COc1ccc(CCNC(=O)COC(=O)/C=C/c2cccs2)cc1OC | 19.3% (inactive)
CSCC[C@H](NC(=O)CCCn1nnc2ccccc2c1=O)C(=O)O | 4.6% (inactive)
CCc1ccccc1N1CN(Cc2ccco2)CNC1=S | 3.91% (inactive)
CCn1c(=O)c2cc(C(=O)Nc3cccc(C(C)=O)c3)sc2c2ccccc21 | 53.6% (active)
O=C(c1cnn(-c2ccc(Cl)cc2)c1)c1ccccc1O | 17% (inactive)
O=[N+]([O-])C(=c1ccc2c(c1)N1C3=C(CCCC3)CC3CCCCC31N=2)[N+](=O)[O-] (stereo unspecified) | 73% (active)
COCC(C)NC(=O)COc1nncc2ccccc12 (stereo unspecified) | 21.5% (inactive)
CC(C)(C)NC(=O)COC(=O)c1cc(Br)ccc1Cl | -0.533% (inactive)
CCc1ccc(Nc2nnc(SCC(=O)c3ccc4c(c3)NC(=O)CO4)s2)cc1 | 105% (active)
CCc1nnc(NC(=O)CSc2nc(SC)ns2)s1 | 8.82% (inactive)
CCCc1nc2ccccc2c(C(=O)OCC(=O)c2ccc3c(c2)NC(=O)CO3)c1CC | -1.08% (inactive)
Cc1cccc(/C(N)=N/OC(=O)c2ccccc2Cl)c1 | 5.79% (inactive)
COc1ccc(CCNCC(O)Cn2ccc3ccccc32)cc1OC (stereo unspecified) | 37.4% (inactive)
